PubChem BioAssay (NCI)
“And” between values parts separate entries of the source, which are not always exact repeats. Equal values may be shown once. The panel holds about 83,000 compounds, 20% with a hit somewhere; the sample as a whole holds those more often.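 The test compound was applied at a single concentration to cells in 96-well plates for 48 hours, and percent growth was recorded.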 The source made the active and inactive calls. Rule for the calls: active = growth percent below 10; inactive = the rest.

Key:
Experiment in all cases: NCI-60 one-dose screen, 48 h (100 = growth as untreated, 0 = no growth, -100 = all killed)
Settings in all cases: 10 µM unless noted
T-47D breast = tested on: T-47D breast
BT-549 breast = tested on: BT-549 breast
MDA-MB-435 melanoma = tested on: MDA-MB-435 melanoma
SW-620 colon = tested on: SW-620 colon
MCF7 breast = tested on: MCF7 breast
HCT-116 colon = tested on: HCT-116 colon
HCC-2998 colon = tested on: HCC-2998 colon
KM12 colon = tested on: KM12 colon

Row | Structure (SMILES) | growth (T-47D breast) | growth (BT-549 breast) | growth (MDA-MB-435 melanoma) | growth (SW-620 colon) | growth (MCF7 breast) | growth (HCT-116 colon) | growth (HCC-2998 colon) | growth (KM12 colon)
1 | CCN(CC)CCO/N=C1\CC(c2ccc(OC)c(OC)c2)Oc2ccccc21 (stereo not drawn) | 89.4% (inactive) | 94% (inactive) | 100% (inactive) | 90.3% (inactive) | 89.4% (inactive) | 84.1% (inactive) | 109% (inactive) | 103% (inactive)
2 | CC(=O)c1cc2ccccc2o1 | 100% (inactive) | 97.2% (inactive) | 109% (inactive) | 112% (inactive) | 95.6% (inactive) | 100% (inactive) | 109% (inactive) | 109% (inactive)
3 | CCn1c2ccc(N(C)C)cc2c2cc(N(C)C)ccc21 | 88.2% (inactive) | 96.6% (inactive) | 111% (inactive) | 96.2% (inactive) | 86.4% (inactive) | 101% (inactive) | 99.2% (inactive) | 92.8% (inactive)
4 | O=C(O)C#Cc1ccc(Cl)cc1 | 90.7% (inactive) | 99.9% (inactive) | 106% (inactive) | 96.8% (inactive) | 98.8% (inactive) | 102% (inactive) | 108% (inactive) | 104% (inactive)
5 | CN(C)CC(CN(C)C)C(O)c1ccccc1 (stereo not drawn) | 95.2% (inactive) | 101% (inactive) | 112% (inactive) | 111% (inactive) | 98.5% (inactive) | 101% (inactive) | 111% (inactive) | 102% (inactive)
6 | NC1=NC(c2ccccc2)N=C(Nc2ccccc2)N1 (stereo not drawn) | 98.4% (inactive) and 106% (inactive) | 74.5% (inactive) and 83.4% (inactive) | 18.2% (inactive) and 7.52% (active) | 84.4% (inactive) and 94.5% (inactive) | 13.7% (inactive) and 22% (inactive) | 59.9% (inactive) and 44.6% (inactive) | 93.6% (inactive) | 26.1% (inactive) and 51.7% (inactive)
7 | N#Cc1ccc(/C=C/C(=O)c2ccccc2)cc1 | 88.3% (inactive) and 82.5% (inactive) | 98% (inactive) and 96.5% (inactive) | 84.4% (inactive) and 95.2% (inactive) | 19.1% (inactive) and 1.04% (active) | 3.73% (active) and 34.9% (inactive) | -97.4% (active) and -60.8% (active) | 110% (inactive) and 7.47% (active) | -47.9% (active) and 15.7% (inactive)
8 | S=c1ccc2ccccc2[nH]1 | 90.1% (inactive) and 91.2% (inactive) | 100% (inactive) and 104% (inactive) | 110% (inactive) and 104% (inactive) | 106% (inactive) and 104% (inactive) | 99.5% (inactive) and 103% (inactive) | 95.9% (inactive) and 102% (inactive) | 111% (inactive) and 107% (inactive) | 106% (inactive) and 103% (inactive)
9 | O=C(NC(=O)c1ccc(F)c(Cl)c1)NC1CC1 | 91.8% (inactive) | 107% (inactive) and 109% (inactive) | 114% (inactive) and 102% (inactive) | 104% (inactive) and 100% (inactive) | 100% (inactive) and 89.6% (inactive) | 104% (inactive) and 105% (inactive) | 96.2% (inactive) and 106% (inactive) | 105% (inactive) and 101% (inactive)
10 | CN(C)C(=N)N=C(N)N | 90.5% (inactive) and 102% (inactive) | 80.2% (inactive) and 156% (inactive) | 109% (inactive) and 124% (inactive) | 108% (inactive) and 105% (inactive) | 96.7% (inactive) and 146% (inactive) | 108% (inactive) and 98.3% (inactive) | 115% (inactive) | 100% (inactive) and 108% (inactive)
11 | c1ccc2c[n+](Cc3ccc4ccccc4n3)ccc2c1 | 62.6% (inactive) | 47.2% (inactive) | 90.3% (inactive) | 87.5% (inactive) | 72.2% (inactive) | 59.3% (inactive) | 71.7% (inactive) | 76.1% (inactive)
12 | O=C(O)C(Cc1ccc(OS(=O)(=O)Cc2ccccc2)cc1)NS(=O)(=O)Cc1ccccc1 (stereo not drawn) | 101% (inactive) and 99.9% (inactive) | 104% (inactive) and 106% (inactive) | 98.7% (inactive) and 111% (inactive) | 105% (inactive) | 91.4% (inactive) and 98.4% (inactive) | 105% (inactive) and 109% (inactive) | 115% (inactive) | 101% (inactive) and 106% (inactive)
13 | COc1cc(C2c3cc4c(cc3C(OC(=O)C[n+]3ccccc3)C3COC(=O)C23)OCO4)cc(OC)c1OC (stereo not drawn) | 94.8% (inactive) | 19.8% (inactive) | -8.6% (active) | 21.3% (inactive) | 9.23% (active) | 5.09% (active) | 13.3% (inactive) | -8.66% (active)
14 | CC1=CC(=O)C=CC1=Nc1ccc(N(C)C)cc1 | 69.1% (inactive) and -24.8% (active) | 79% (inactive) and 27.8% (inactive) | 59.4% (inactive) and 6.47% (active) | 105% (inactive) | 89.9% (inactive) and 6.86% (active) | 84.3% (inactive) and 2.64% (active) | 98.4% (inactive) and 59.1% (inactive) | 83.4% (inactive) and 25.2% (inactive)
15 | O=C(O)COc1ccccc1F | 107% (inactive) | 108% (inactive) | 108% (inactive) | 104% (inactive) | 107% (inactive) | 95.5% (inactive) | 111% (inactive) | 104% (inactive)
16 | CC(=O)Nc1cscc1NC(C)=O | 94.4% (inactive) | 90.3% (inactive) | 89.1% (inactive) | 97.6% (inactive) | 94.5% (inactive) | 103% (inactive) | 94.1% (inactive) | 106% (inactive)
17 | COC(=O)C(Cc1cn(C(C)=O)c2ccccc12)P(=O)(OC)OC (stereo not drawn) | 105% (inactive) | 105% (inactive) | 99.5% (inactive) | 99.5% (inactive) | 101% (inactive) | 96.4% (inactive) | 103% (inactive) | 99.2% (inactive)
18 | Nc1ccc(O)c(C(=O)O)c1 | 95% (inactive) and 104% (inactive) and 106% (inactive) | 76.3% (inactive) and 111% (inactive) and 92.6% (inactive) | 99.8% (inactive) and 101% (inactive) and 108% (inactive) | 96.7% (inactive) and 94.1% (inactive) and 103% (inactive) | 86.4% (inactive) and 102% (inactive) and 107% (inactive) | 98.7% (inactive) and 99.9% (inactive) and 85.5% (inactive) | 107% (inactive) and 104% (inactive) and 99.9% (inactive) | 101% (inactive) and 107% (inactive) and 91.5% (inactive)
19 | CC1CC(O)CC(C)(C)C1.CC1CC(O)CC(C)(C)C1.CC1CC(O)CC(C)(C)C1.CC1CC(O)CC(C)(C)C1.[Ti] (stereo not drawn) | 92.7% (inactive) | 111% (inactive) | 99.6% (inactive) | 99.8% (inactive) | 99.8% (inactive) | 99.5% (inactive) | 110% (inactive) | 103% (inactive)
20 | O=c1[nH]c(=O)c2[nH]c(=O)[nH]c2[nH]1 | 103% (inactive) | 90.8% (inactive) | 100% (inactive) | 94.3% (inactive) | 92.1% (inactive) | 94.6% (inactive) | 107% (inactive) | 104% (inactive)
21 | CCc1ccc(OC(=O)CCl)cc1 | 100% (inactive) | 109% (inactive) | 100% (inactive) | 109% (inactive) | 103% (inactive) | 102% (inactive) | 104% (inactive) | 95% (inactive)
22 | COc1ccc(CCO)cc1 | 101% (inactive) | 105% (inactive) | 109% (inactive) | 104% (inactive) | 102% (inactive) | 94.6% (inactive) | 107% (inactive) | 102% (inactive)
23 | CCC/C(=N/NC(N)=O)c1ccco1 | 72.6% (inactive) | 97.4% (inactive) | 106% (inactive) | 102% (inactive) | 92.1% (inactive) | 99.7% (inactive) | 104% (inactive) | 103% (inactive)
24 | Cc1cccc(Cl)c1N | 110% (inactive) | 111% (inactive) | 95.7% (inactive) | 96.9% (inactive) | 99% (inactive) | 113% (inactive) | 102% (inactive) | 110% (inactive)
25 | O=[N+]([O-])c1ccc(N/N=C/C2CCCCCC2)c([N+](=O)[O-])c1 | 84% (inactive) | 91% (inactive) | 87.6% (inactive) | 79% (inactive) | 94.8% (inactive) | 103% (inactive) | 106% (inactive) | 71.6% (inactive)
26 | COC(=O)c1nc(=S)[nH]c(C(=O)OC)c1C(=O)c1ccc(OC)cc1 | 125% (inactive) | 109% (inactive) | 110% (inactive) | 105% (inactive) | 93.6% (inactive) | 115% (inactive) | 118% (inactive) | 103% (inactive)
